The structures appear in SMILES notation. Results filed as inconclusive are left out. Unmarked numbers belong to inactive results. Calls of active or inactive are those of the source. The call rests on the fitted dose curve; in most records, active means well fitted inhibition curve with a large enough effect; inconclusive means small, poorly fitted or top-dose-only effect; inactive means no such curve, though single readings can be large or run the other way.

Results on 30 compounds are retold here after PubChem BioAssay (NCATS).

Experiment [1] has as its system Zika virus NS2B-NS3 protease (unlinked complex). Briefly: Primary screen GU Rhodamine qHTS for Zika virus inhibitors: Unlinked NS2B-NS3 protease assay (AID 1347159). Further: nearly all actives have a fitted effect of over 60% in size. The method, boiled down:
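Enzyme 25 nM in Tris-HCl pH 8.0 + 0.01% Tween 20; compounds up to 114 microM, 15 min RT dark; + Rhod110 substrate 1.5 microM; read t0 and 15 min; delta fluorescence → % inhibition → 4-parameter Hill fit.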

In experiment [2] the test system is Zika virus NS2B-NS3 protease (linked construct). Description: Primary screen NINDS Rhodamine qHTS for Zika virus inhibitors (AID 1347160). Further: nearly all actives have a fitted effect of over 55% in size. An outline of the steps: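 Enzyme (25 nM, linked NS2B-NS3) was preincubated 15 min with compound in 10 mM Tris-HCl pH 8.0, 0.01% Tween 20. Rhodamine110 substrate (1.5 microM) was then added and fluorescence read at start and after 15 min.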
On the % scale 0 is the no-effect control and ±100 the full control effect.

Take `CNC12CC3C[C@@](C)(C1)C[C@](C)(C3)C2`: the Potency entry in experiment [1] and in experiment [2] was “inactive” in each case.
On to `CN(C)C/C=C/C(=O)Nc1cc2c(Nc3ccc(F)c(Cl)c3)ncnc2cc1OC1CCOC1` (stereo not given), for which the Potency entry in experiment [1] and in experiment [2] was “inactive” throughout.
`CC(=O)OC1C(OC(=O)c2ccccc2)C2C(C)(C)CC(=O)CC2(C)C23CCC(C)(C2)C(O)CC13` (stereo not given): the Potency result in experiment [1] and in experiment [2] was “inactive” each time.
Regarding `COc1ccc(C2COc3cc(O)ccc3C2)c(O)c1` (stereo not given), the Potency entry in experiment [1] and in experiment [2] was “inactive” in each case.
With `CC1(C)CCC[C@]2(C)[C@H]3CC(=O)O[C@]3(C)CC[C@@H]12`, the Potency entry in experiment [1] and in experiment [2] was “inactive” in each case.
Take `CC(=O)NC1=NN(C(C)=O)C(C)(c2ccccc2)S1` (stereo not given): the Potency result in experiment [1] and in experiment [2] was “inactive” each time.
Consider `CCC(Nc1ncnc2nc[nH]c12)c1nc2cccc(F)c2c(=O)n1-c1ccccc1` (stereo not given), for which the Potency result in experiment [1] and in experiment [2] was “inactive” in each case.
On to `COC(=O)C12C(=O)C(C)=C(O)C1(C)C(C)=CC1C3(CO)CCC(O)C(C)(C)C3CCC12C` (stereo not given), for which the Potency entry in experiment [1] and in experiment [2] was “inactive” in each case.
On to `C[S+](CC[C@H](N)C(=O)[O-])C[C@H]1O[C@@H](n2cnc3c(N)ncnc32)[C@H](O)[C@@H]1O` (stereo not given in full), for which the Potency entry in experiment [1] and in experiment [2] was “inactive” each time.
Turning to `C1CCC[C@H]2CCCN3CC[C@@H](CCCCCC[C@@H]4CCCN5CC[C@@H](CC1)O[C@@H]45)O[C@@H]23`, the activity change, negative = inhibition in experiment [1] is -7.05% [at 0.23 µM]; in experiment [2] it was 20.2% [at 0.092 µM].
On to `C[C@@H]1[C@H]2[C@H](O[C@@H]3O[C@H](CO)[C@@H](O)[C@H](O)[C@H]3O)OC=C(C(=O)O)[C@H]2C[C@@H]1O`, for which the Potency result in experiment [1] and in experiment [2] was “inactive” throughout.
Turning to `C=C(C)C(=O)O[C@H]1CC2=CC(C/C(C)=C\[C@H]3OC(=O)C(=C)[C@H]13)OC2=O` (stereo not given in full), the Potency result in experiment [1] and in experiment [2] was “inactive” each time.
`COC(=O)N(C)c1c(N)nc(-c2nn(Cc3ccccc3F)c3ncccc23)nc1N`: the Potency entry in experiment [1] and in experiment [2] was “inactive” each time.
As for `C=C1C[C@]23C[C@H]1CC[C@H]2[C@@]12CC[C@H](O)[C@@](C)(C(=O)O1)[C@H]2[C@@H]3C(=O)O`, the Potency entry in experiment [1] and in experiment [2] was “inactive” in each case.
In the case of `CC1=CC(=O)C(=C(C)C)CC2C1CCC2(C)O` (stereo not given), the Potency entry in experiment [1] and in experiment [2] was “inactive” throughout.
With `O=C(C(c1ccccc1)c1ccccc1)N1CCN(CC(O)COc2cccc3ncccc23)CC1` (stereo not given), the Potency entry in experiment [1] and in experiment [2] was “inactive” throughout.
Take `COC(C(=O)N1Cc2[nH]nc(NC(=O)c3ccc(N4CCN(C)CC4)cc3)c2C1)c1ccccc1` (stereo not given): the Potency entry in experiment [1] and in experiment [2] was “inactive” each time.
As to `Cc1[nH]nc(C(F)(F)F)c1Cc1sc2c(c1C(=O)N1C[C@](C)(O)CO1)c(=O)n(C)c(=O)n2C(C)C`, the Potency result in experiment [1] and in experiment [2] was “inactive” throughout.
For the compound `Cc1cccc(S(=O)(=O)N2CCC[C@@H]2CCN2CCC(C)CC2)c1`, the Potency entry in experiment [1] and in experiment [2] was “inactive” in each case.
`CC(=O)NC[C@H]1CN(c2ccc(N3CCN(C(=O)CO)CC3)c(F)c2)C(=O)O1`: the Potency result in experiment [1] and in experiment [2] was “inactive” in each case.
For `CC1OC2OC(=O)C3(C)CC4=C(CO)C5=C(CC(=O)C4(C)C(C1=O)C23)C(C)(C)OC(=O)C5` (stereo not given), the Potency result in experiment [1] and in experiment [2] was “inactive” in each case.
For `COC(=O)c1ccc(OC(CO)C(O)c2ccc(O)c(OC)c2)c(OC)c1` (stereo not given), the Potency result in experiment [1] and in experiment [2] was “inactive” throughout.
`CC(C)CNCc1ccc(-c2ccccc2S(=O)(=O)N2CCCC2)cc1`: the Potency entry in experiment [1] and in experiment [2] was “inactive” in each case.
As to `CC(C)=CCC[C@](C)(O)[C@H]1CC[C@]2(C)[C@@H]1[C@H](O)CC1[C@@]3(C)CC[C@H](O)C(C)(C)[C@@H]3[C@@H](O[C@@H]3O[C@H](CO)[C@@H](O)[C@H](O)[C@H]3O[C@@H]3O[C@H](CO)[C@@H](O)[C@H](O)[C@H]3O)C[C@]12C` (stereo not given in full), the Potency result in experiment [1] and in experiment [2] was “inactive” in each case.
Regarding `COc1cc(/C=C/CO)cc(OC)c1O[C@@H]1O[C@H](CO[C@@H]2O[C@H](CO)[C@@H](O)[C@H](O)[C@H]2O)[C@@H](O)[C@H](O)[C@H]1O`, the Potency entry in experiment [1] and in experiment [2] was “inactive” each time.
With `C=C1C(O)C[C@@H]2C(C(=O)O)=CO[C@@H](O[C@@H]3O[C@H](CO)[C@@H](O)[C@H](O)[C@H]3OC(=O)c3ccc(O)cc3)[C@H]12` (stereo not given in full), the Potency entry in experiment [1] and in experiment [2] was “inactive” each time.
On to `Cc1ncc(CCCN(C)C)cc1Nc1ncc2c(n1)-c1ccc(C(F)(F)F)cc1NC(=S)C2`, for which the Potency result in experiment [1] and in experiment [2] was “inactive” each time.
For the compound `CC1(C)CC[C@]2(C(=O)O[C@@H]3O[C@H](CO)[C@@H](O)[C@H](O)[C@H]3O)CC[C@]3(C)C(=CCC4[C@@]5(C)C[C@@H](O)[C@H](O)C(C)(C)C5CC[C@]43C)C2[C@@H]1O` (stereo not given in full), the Potency entry in experiment [1] and in experiment [2] was “inactive” throughout.
`C/C(=C\CCC(C)CCO)C(=O)OC1(C)CCC2C(C(=O)O)=COC(OC3OC(CO)C(O)C(O)C3O)C21` (stereo not given): the Potency entry in experiment [1] and in experiment [2] was “inactive” each time.
Take `C[C@@H](Oc1cc(-n2cnc3ccc(OC4CCN(C)CC4)cc32)sc1C(N)=O)c1ccccc1C(F)(F)F`: the Potency entry in experiment [1] and in experiment [2] was “inactive” each time.
